TDP1 cell noCPT: qHTS for Inhibitors of human tyrosyl-DNA phosphodiesterase 1 (TDP1): qHTS in cells in absence of CPT; Potency, µM (series often up to 46.2 µM), actives largely listed as inhibitors; DT40 Tdp1-/- hTDP1 cells, no CPT, ATP luminescence, 48 h; 420,000 compounds, 15% hits; note: nearly all actives have a fitted effect of over 55% in size
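Cells were dispensed at 400 per well, compounds added by pin tool, plates incubated ≥48 hr at 37 °C, then CellTiter-Glo added for 30 min at room temperature before luminescence reading. Line: DT40 Tdp1-/- complemented with hTDP1; camptothecin omitted.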
HT1080 IDH1KD tx: HT-1080 IDH1 knockdown cell toxicity (counter line) | HT-1080 IDH1 knockdown viability, ATP luminescence, 48 h | Potency, µM (highest dose often 46.1 µM), usual class: cytotoxic | 360,000 compounds, 2% hits | AID 686971
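Knockdown cells (IDH1KD HT-1080) received compounds 2 h after plating at 750 cells/well and were kept 48 h at 37 °C in 5% FBS RPMI. A CellTiter-Glo luminescence read gave % activity for curve fitting.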
KB-3-1 cytotox: kills parental KB-3-1 adenocarcinoma cells; KB-3-1 viability, CellTiter-Glo ATP luminescence, 72 h; Potency, µM (highest dose often 46.1 µM), hits mostly cytotoxic; 400,000 compounds, 1.4% hits; AID 1347075; note: nearly all actives have a fitted effect of over 60% in size
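Cytotoxicity in the drug-sensitive parental line KB-3-1 was scored as loss of CellTiter-Glo luminescence following 72 h incubation with compound. Values come from curve fitting of normalized concentration-response data.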
HT1080-NT tox: kills 2HG-producing HT-1080-NT fibrosarcoma cells; HT-1080-NT fibrosarcoma viability, CellTiter-Glo ATP luminescence, 48 h; Potency, µM (series often up to 46.1 µM), actives largely listed as cytotoxic; 360,000 compounds, 1.6% hits;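 note: NT is the 2HG producing partner of a matched IDH1 knockdown line; nearly all actives have a fitted effect of over 55% in size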
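Viability of the 2HG-overproducing fibrosarcoma line after 48 hours of compound exposure at 37 degrees C was determined by luminescence with CellTiter-Glo, and concentration-effect curves were then fitted and categorized.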
DT40 TDP1 CPT: DT40-hTDP1 cell growth loss with CPT; AID 686979; chicken DT40 Tdp1-/-;hTDP1 cells + 20 nM CPT, ATP luminescence, 48 h; Potency, µM (top dose mostly 46.2 µM), actives largely listed as inhibitors; 420,000 compounds, 12% hits; note: nearly all actives have a fitted effect of over 55% in size
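Chicken DT40 Tdp1-/- cells complemented with human TDP1, 400 cells/well, exposed to compounds plus 20 nM camptothecin for at least 48 h at 37 C; viability read as ATP content by CellTiter-Glo luminescence.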
KB-V1 MDR tox: KB-V1 MDR subline cytotoxicity; KB-V1 MDR cells viability, CellTiter-Glo, 72 h; Potency, µM (highest dose often 46.1 µM), most hits filed as cytotoxic; 400,000 compounds, 3.4% hits; note: nearly all actives have a fitted effect of over 60% in size
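Potencies derive from concentration-effect curves fitted to normalized luminescence (CellTiter-Glo) of KB-V1 cells treated for 72 h at 37 degrees C in phenol-red-free DMEM containing 10% FBS.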
A number is an active result; n = inactive; u = inconclusive; x = no result shown; ! = a repeat was not active; [ ] = another dose, or the depositor's remark. An excerpt weighted towards active compounds, which were near 19% of everything screened. Calls come from the whole dose curve; as a rule, active = well fitted curve in the direction sought with a large enough effect; inconclusive = small, poorly fitted or top-dose-only effect, or another doubt; inactive = no such curve, though single readings can be large; an effect the other way counts as inactive or inconclusive.

SMILES	TDP1 cell noCPT	HT1080 IDH1KD tx	KB-3-1 cytotox	HT1080-NT tox	DT40 TDP1 CPT	KB-V1 MDR tox
COCCn1c(=NC(=O)CSC(C)=O)sc2cc(F)ccc21	23µM	n[9.24 µM]	n	n	21µM	u
O=C(c1ccc(CS(=O)c2ccccc2Cl)o1)N1CCN(c2ccccc2)CC1 (configuration not stated)	0.52µM	0.52µM	1µM	u	0.82µM	u
CCCN(CCC)Cc1c(C(=O)N/N=C/CCc2ccccc2)nnn1-c1nonc1N	n	n	n	n	n	n
CC1(C(=O)NS(C)(=O)=O)CCN1C(=O)C/C=C/c1ccccc1 (configuration not stated)	n	n	n	u	n	n
COc1ccccc1N1CCN(C(=O)c2cc3c(s2)CCC3)CC1	29.1µM	n	n	n	u	n
O=C(Nc1ccc(-c2nnc(-c3ccco3)o2)cc1)C(c1ccccc1)c1ccccc1	8.2µM	n	n	n	9.2µM	n
CC(C)C(=O)N1CCC1(C)C(=O)NCc1cc(Cl)ccc1F (configuration not stated)	n	n	n	n	n	n
Cc1ccc2cc(C)c(SCC#N)nc2c1	n	n	n	n	n	n
Oc1ccc(Br)cc1-c1ccnn1-c1ccccc1	10µM	7.3µM	u	u	21µM	u
COc1ccc(N2CC(C(=O)NC3CCSC3=O)CC2=O)cc1 (configuration not stated)	n	n	n	n	n	n
Cc1c(/C=N/NC(N)=O)c2ccccn2c1C(=O)c1ccc(F)cc1	9.2µM	n	n	n	u	18µM
COc1ccc(-c2nc3n(n2)C(c2ccccc2)C2=C(CCCC2=O)N3)cc1OC (configuration not stated)	n	n	n	n	n	n
S=C(Nc1cccc(Cl)c1Cl)NC1CCN(Cc2ccccc2)CC1	u	u	u	u	21µM	u
COC(=O)CNC(c1ccccc1)c1cc(Cl)ccc1NC(=O)c1cccc(Cl)c1 (configuration not stated)	u	n	n	n	u	5.2µM
CCCn1c(=NC(=O)CS(=O)(=O)c2ccccc2)sc2cc(S(C)(=O)=O)ccc21	n	n	n	n	n	n
CCNC(=O)C1CCCN(C(=O)c2ccc(N(C)C)cc2)CC1 (configuration not stated)	n	n	n	u	n	n
CC(CO)NS(=O)(=O)c1cc(Cl)ccc1F (configuration not stated)	n	n	n	n	n	n
NC(=O)c1c(NC(=O)c2ccncn2)sc2c1CCCC2	x	x	u	x	x	n
COc1ccc(C)cc1N(C(=O)c1cccc(F)c1)c1nc2ccccc2s1	n	n	n	n	n	n
Cc1cc(C)c2sc(NC(=O)c3ccc([N+](=O)[O-])o3)nc2c1	u	n	u	n	u	n
CC[C@H](C)[C@H](NC(=O)c1ccccc1)C(=O)Nc1ccc(S(=O)(=O)Nc2cc(C)nc(C)n2)cc1	n	n	n	n	n	n
CCc1nc2ccc(C(=O)N3CCN(C(=O)c4ccco4)CC3)cn2c1N(C)C(=O)COc1ccccc1	n	u	n	n	n	n
COC(=O)c1ccc(/C=N\NC(=O)CC(=O)NCCc2ccccc2)cc1	13µM	n	n	n	n	n
Cc1ccc(-c2nc3ccccn3c2Nc2ccc3c(c2)OCO3)o1	u	x	n	x	u	n
CC1CCN(C(=O)c2ccc3c(c2)N(Cc2ccccc2F)C(=O)c2ccccc2S3(=O)=O)CC1	u	x	n	x	u	n
SMILES	TDP1 cell noCPT	HT1080 IDH1KD tx	KB-3-1 cytotox	HT1080-NT tox	DT40 TDP1 CPT	KB-V1 MDR tox
N#CC(=Nc1cccc(F)c1)C1=C(O)c2ccccc2C1=O	n	n	n	n	n	n
COc1ccc(/C=C/C(=O)Nc2nc3n(n2)C(c2ccccc2)C=C(c2ccccc2)N3)cc1 (configuration not stated)	5.8µM	x	n	x	7.31µM	n
S=C1NCCc2ccc(Cl)cc2C1c1ccccc1Cl (configuration not stated)	u	n	n	n	u	n
COc1ccc(-c2nc3ccc(NC(C)=O)cc3c(=O)n2Cc2ccccc2)cc1COc1ccc(NC(C)=O)cc1	11.2µM	n	x	n	u	x
Cc1occc1C(=O)Nc1cccc(Cl)c1Cl	n	n	n	u	n	n
COc1ccc(-n2c(=O)c3sc4ccccc4c3n(Cc3ccccc3)c2=O)cc1	n	x	n	x	u	n
O=C(Cn1cnc2c(oc3nc4c(cc32)CCCC4)c1=O)Nc1cccc(Cl)c1	11.6µM	n	n	n	23.1µM	n
C/C(CCS(=O)(=O)c1ccccc1)=N/O	n	n	n	n	n	n
CCOc1cc(/C=N/NC(=O)c2cc(-c3cccc(OC)c3)nc3ccccc23)ccc1O	1.3µM	u	u	n	8.2µM	u
CSc1ccc(/C=C(\C#N)C(=O)NC2CCCCC2)cc1	20.6µM	n	n	n	u	n
O=C(Cn1ccc(NC(=O)OCc2ccccc2)nc1=O)NCCN1CCOCC1	n	n	n	n	n	n
CCOC(=O)c1c(-c2ccccc2)csc1NC(=O)CSc1nc(C)cc(C)n1	23µM	n	n	n	u	n
Cc1cccc2sc(NC(=O)C3CCN(S(=O)(=O)c4cc([N+](=O)[O-])ccc4Cl)CC3)nc12	16µM	u	u	n	18µM	u
Cc1ccc(C(=O)NCC(=O)OCc2cccc(Br)c2)cc1	n	n	n	n	n	n
CCOc1cccc(-c2nnc3sc(COc4ccc(Cl)cc4)nn23)c1	u	n	20.6µM	n	u	u
CN(C)c1ncnc2c1nnn2C1OC(CO)C(O)C1O (configuration not stated)	0.33µM	0.46µM	n	0.58µM	0.58µM	1.6µM
CC(C)CNS(=O)(=O)c1cc(C(=O)OCC(=O)c2ccc3c(c2)OCCO3)c(Cl)cc1Cl	u	n	n	n	n	n
Cc1cc(C)nc(/N=C(\N)C2=C(O)CC(C)(C)CC2=O)n1	n	n	n	n	n	n
CCC(C)[C@H](NC(=O)N1CCn2c1nc1ccccc12)C(=O)NCCc1ccc(OC)c(OC)c1 (some centres not stated)	16.4µM	n	n	n	14.6µM	n
COc1ccc(-c2cc(C(=O)NCc3cn(C)nc3C)c3ccccc3n2)cc1OC	u	n	n	n	15µM	u
